Data reported in PubChem BioAssay (Tox21).
Unmarked numbers belong to inactive results. Calls follow the shape of the dose curve; as a rule, active = well fitted activation curve with a large enough effect in the repeat runs; inconclusive = weak or mixed curves; inactive = flat fitted curve, though single readings scatter.

assay: A CellTox Green Cytotoxicity Assay to monitor cytotoxicity in HepG2 cells - 0 hour (AID 1224882); details: CellTox Green fluorescence; series mostly up to 76.8 µM; cytotoxicity: at the top concentration; also: nearly all actives have a fitted effect of over 35% in size
Source text: National Center for Advancing Translational Sciences [NCATS]
NIH Chemical Genomics Center [NCGC]
U.S. Environmental Protection Agency [EPA]
National Institutes of Environmental Health Sciences [NIEHS]
National Toxicology Program [NTP]
Cell-based models are critical for drug discovery. Determining the natural cytotoxic effects resulting from test compounds is an essential research activity. A CellTox Green Cytotoxicity Assay to monitor cytotoxicity in real time of continues cell culture during 40 hours of the compound treatment was used to screen Tox21 10K library compounds in HepG2 cells. CellTox Green Cytotoxicity Assay is a nonlytic, homogeneous, biofluorescent method to measure cytotoxicity in cell culture after experimental manipulation. The assay system uses a proprietary asymmetric cyanine dye that is excluded from viable cells but preferentially stains the dead cell's DNA. […] Viable cells produce no appreciable increases in fluorescence. Therefore, the fluorescence signal produced by the binding interaction with dead cell DNA is proportional to cytotoxicity.
The mixture of HepG2 cell suspension and reagents were dispensed at 600cells/6 ul/well in 1536-well tissue culture treated black solid bottom plates using a Multidrop dispenser. After the assay plates were incubated at a 37 C/5% CO2 incubator for 5 hours, 23 nL of compounds dissolved in DMSO, positive and negative controls was transferred to the assay plate by a pintool work station. The plates were incubated at 37 C for 40 hours. The fluorescence intensity were measured at 0h, 8h, 16h, 24h, 32h and 40h time points using ViewLux plate reader during compound treatment.
% is scaled to controls: 0 for no effect and ±100 for the full control effect.

Row | SMILES | cytotoxicity
1 | NCCOCCN | -8.74%
2 | C/C=C(\C)C(=O)OCCc1ccccc1 | -6.87%
3 | COC(=O)c1ccccc1C(=O)O | 1.68%
4 | CC1=NN(c2ccc(S(=O)(=O)O)cc2)C(=O)C1 | 4.2%
5 | CN(C)CCCCl | -5.34%
6 | OC[C@@H](O)C(O)[C@@H](O)CO (stereo not given in full) | 0.802%
7 | COC(=O)c1cc(Cl)cc(Cl)c1 | -2.86%
8 | CCOC(=O)CC1(C)OCC(C)O1 (stereo not given) | 0.923%
9 | Cn1nnc2c(C(N)=O)ncn2c1=O | 17.9% [at 35.3 µM]
10 | Cc1c(C(=O)c2c[nH]n(C)c2=O)ccc(S(C)(=O)=O)c1C1=NOCC1 | -3.72% [at 35.3 µM]
11 | Cc1ccccc1C(N)=O | -0.994%
12 | O=C(O)CSCC(=O)NC1CCSC1=O (stereo not given) | -10% [at 35.3 µM]
13 | CC(C)NC(=O)c1ccc(C=O)cc1 | -2.54% [at 35.3 µM]
14 | CCCCCc1cccc(=O)o1 | 1.45%
15 | Cc1ccc(C(C)NC(=O)[C@@H](NC(=O)OC(C)C)C(C)C)cc1 (stereo not given in full) | 0.658%
16 | O=C(O)CCCCCC(=O)O | -0.167%
17 | CCCCCCCCCCCCCCC(=O)NC(CO)CCCCCCCCCCCCCC (stereo not given) | -0.817%
18 | O=C1OCCO1 | -1.03%
19 | O=C1CCC(=O)N1Cl | -4.73%
20 | O=S(=O)(O)c1ccc2c(N=Nc3ccc(S(=O)(=O)O)c4ccccc34)c(O)c(S(=O)(=O)O)cc2c1 | -11.5% [at 6.97 µM]

Row | SMILES | cytotoxicity
21 | Cc1ncc([N+](=O)[O-])n1CC(C)O (stereo not given) | 3.46% [at 35.3 µM]
22 | C=CCOC(=O)CCCCCC | 1.16%
23 | CCCCCCCCCCCCCCCCCCOCCO | -0.0743% [at 15.8 µM]
24 | c1ccc(B(c2ccccc2)c2ccccc2)cc1 | 2.3%
25 | C=CCCCCCCCC | -1.03%
26 | C=CCN1C[C@H](C(=O)N(CCCN(C)C)C(=O)NCC)C[C@@H]2c3cccc4[nH]cc(c34)C[C@H]21 | -16.6% [at 35.3 µM]
27 | O=Cc1ccccc1Cl | 2.21%
28 | CCOC(CN1CCN(CC(C)C(=O)c2ccccc2)CC1)c1ccccc1 (stereo not given) | -4.84% [at 15.8 µM]
29 | CC1=C(O)C(=O)C(C)O1 (stereo not given) | -4.66%
30 | COc1ccc(CCO)cc1 | 0.134%
31 | CCCCC1CCC(O)CC1 (stereo not given) | -4.61%
32 | CCCCCCC1(C)CCC(=O)O1 (stereo not given) | -2.16%
33 | CC(C)COC(=O)c1ccccc1 | 0.549%
34 | COc1cc2c(cc1OC)C(=O)C(CC1CCN(Cc3ccccc3)CC1)C2 (stereo not given) | -7.18% [at 35.3 µM]
35 | O=[N+]([O-])c1c(Cl)cc(Cl)cc1Cl | 0.0526%
36 | CC(C)CO | 0.0249%
37 | Cc1cc(-c2ccccc2)nnc1NCCN1CCOCC1 | 2.8% [at 35.3 µM]
38 | CC(C)OC(=O)OCOP(=O)(CO[C@H](C)Cn1cnc2c(N)ncnc21)OCOC(=O)OC(C)C | 1.39% [at 35.3 µM]
39 | N[C@@H](CSCCCO)C(=O)O | -7.54% [at 15.8 µM]
40 | CCC(=O)CC | 4.9%
